Where “and” joins values, the source holds several entries; their conditions need not be identical. Equal values may be shown once. Unmarked numbers belong to inactive results. Inconclusive results are not listed. Calls of active or inactive are those of the source. Unless noted, calls follow the shape of the dose curve; as a rule, active = well fitted curve in the direction sought with a large enough effect in the repeat runs; inconclusive = weak or mixed curves; inactive = no such curve, though single readings can be large; an effect the other way counts as inactive or inconclusive.

Test [1] is described as follows: qHTS assay to test for compound auto fluorescence at 535 nm (green) in HEK293 cells (AID 720680; also: % is scaled to controls: 0 for no effect and ±100 for the full control effect). (In qHTS, concentration-response curves come from the screen itself.)
Test [2] can be described thus: qHTS assay to test for compound auto fluorescence at 460 nm (blue) in HEK293 cell free culture (AID 720681). Also: % is scaled to controls: 0 for no effect and ±100 for the full control effect. In short, it runs like this:
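Blue fluorescence (Ex 405/Em 460 nm, triamterene-equivalent) was read immediately after pin transfer of compound or DMSO into medium (DMEM, 10% FBS) without cells.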

Test [3] in a line: qHTS assay to test for compound auto fluorescence at 535 nm (green) in HEK293 cell free culture (AID 720682). Also: % is scaled to controls: 0 for no effect and ±100 for the full control effect. In short, it runs like this: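 Measurement is a direct plate read of green fluorescence (485 nm in, 535 nm out) after compound addition to serum-supplemented DMEM lacking cells, with fluorescein used to express intensities.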
A short description of test [4]: qHTS assay to test for compound auto fluorescence at 590 nm (red) in HEK293 cell free culture (AID 720683). Also: % is scaled to controls: 0 for no effect and ±100 for the full control effect. In short, it runs like this:
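Red-channel autofluorescence of compounds in culture medium (DMEM, 10% FBS), no cells, measured at 540/590 nm. Rose Bengal sodium is the reference fluorophore for equivalence.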

Test [5] can be described thus: qHTS assay to test for compound auto fluorescence at 590 nm (red) in HepG2 cell free culture (AID 720684). Also: % is scaled to controls: 0 for no effect and ±100 for the full control effect. In a few lines: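 Cell-free; medium MEM + 10% FBS; compound or DMSO added by pintool; read Ex 540/Em 590 nm; Rose Bengal sodium as red reference fluorophore.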
Test [6] is described as follows: qHTS assay to test for compound auto fluorescence at 460 nm (blue) in HepG2 cell free culture (AID 720685). Also: % is scaled to controls: 0 for no effect and ±100 for the full control effect. In a few lines:
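Cell-free plates of MEM plus 10% FBS received 23 nL compound or DMSO vehicle; blue-channel (405/460 nm) intensity scored against triamterene as reference fluorophore.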

Test [7] can be described thus: qHTS assay to test for compound auto fluorescence at 535 nm (green) in HepG2 cell free culture (AID 720686). Also: % is scaled to controls: 0 for no effect and ±100 for the full control effect.
The nature of test [8]: qHTS assay to test for compound auto fluorescence at 460 nm (blue) in HepG2 cells (AID 720687). Also: % is scaled to controls: 0 for no effect and ±100 for the full control effect. In a few lines: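 Blue-channel autofluorescence (Ex/Em 405/460 nm, triamterene-equivalent) was measured after 1 hr compound exposure at 37 C, 5% CO2. Cells were HepG2, plated overnight at 37 C in MEM plus 10% FBS.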
Test [9] in a line: qHTS assay to identify small molecule antagonists of the glucocorticoid receptor (GR) signaling pathway - cell viability counter screen (AID 720693). Also: nearly all actives have a fitted effect of over 55% in size. Also: potency is read from the fitted curve at half-maximal effect.
Test [10] can be described thus: qHTS assay for identifying genotoxic compounds that show differential cytotoxicity against isogenic chicken DT40 cell lines with known DNA damage response pathways - Rad54/Ku70 mutant cell line (AID 743015). Also: nearly all actives have a fitted effect of over 60% in size. Also: potency is read from the fitted curve at half-maximal effect.
Test [11] is described as follows: qHTS assay for identifying genotoxic compounds that show differential cytotoxicity against isogenic chicken DT40 cell lines with known DNA damage response pathways - wild type cell line (AID 743012). Also: nearly all actives have a fitted effect of over 60% in size. Also: potency is read from the fitted curve at half-maximal effect. In short, it runs like this:
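CellTiter-Glo luminescence readout of viability in wild type DT40 cells after 40 h compound exposure at 37 C/5% CO2; 300 cells/well; reagent incubated 30 min at room temperature before reading.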

A short description of test [12]: qHTS assay for identifying genotoxic compounds that show differential cytotoxicity against isogenic chicken DT40 cell lines with known DNA damage response pathways - Rev3 mutant cell line (AID 743014). Also: potency is read from the fitted curve at half-maximal effect; nearly all actives have a fitted effect of over 55% in size.
A short description of test [13]: qHTS assay to identify small molecule antagonists of the androgen receptor (AR) signaling pathway - cell viability counter screen (AID 743033; also: nearly all actives have a fitted effect of over 45% in size; also: potency is read from the fitted curve at half-maximal effect).
For test [14], the target named is Androgen receptor (Homo sapiens) (UniProt P10275). Put plainly: qHTS assay to identify small molecule antagonists of the androgen receptor (AR) signaling pathway (AID 743035; active = well fitted inhibition curve with a large enough effect in the signal ratio in the repeat runs, not every such curve was filed as active; the % refers to the signal ratio; also: potency is read from the fitted curve at half-maximal effect). In a few lines: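 AR-bla HEK293 reporter cells; 4 h settle at 37C/5% CO2; compound + R1881 agonist, 16 h at 37C; LiveBLAzer B/G FRET substrate 2 h RT; fluorescence intensity read. qHTS format.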
Sequence of Androgen receptor (Homo sapiens) (P10275 whole entry, looked up): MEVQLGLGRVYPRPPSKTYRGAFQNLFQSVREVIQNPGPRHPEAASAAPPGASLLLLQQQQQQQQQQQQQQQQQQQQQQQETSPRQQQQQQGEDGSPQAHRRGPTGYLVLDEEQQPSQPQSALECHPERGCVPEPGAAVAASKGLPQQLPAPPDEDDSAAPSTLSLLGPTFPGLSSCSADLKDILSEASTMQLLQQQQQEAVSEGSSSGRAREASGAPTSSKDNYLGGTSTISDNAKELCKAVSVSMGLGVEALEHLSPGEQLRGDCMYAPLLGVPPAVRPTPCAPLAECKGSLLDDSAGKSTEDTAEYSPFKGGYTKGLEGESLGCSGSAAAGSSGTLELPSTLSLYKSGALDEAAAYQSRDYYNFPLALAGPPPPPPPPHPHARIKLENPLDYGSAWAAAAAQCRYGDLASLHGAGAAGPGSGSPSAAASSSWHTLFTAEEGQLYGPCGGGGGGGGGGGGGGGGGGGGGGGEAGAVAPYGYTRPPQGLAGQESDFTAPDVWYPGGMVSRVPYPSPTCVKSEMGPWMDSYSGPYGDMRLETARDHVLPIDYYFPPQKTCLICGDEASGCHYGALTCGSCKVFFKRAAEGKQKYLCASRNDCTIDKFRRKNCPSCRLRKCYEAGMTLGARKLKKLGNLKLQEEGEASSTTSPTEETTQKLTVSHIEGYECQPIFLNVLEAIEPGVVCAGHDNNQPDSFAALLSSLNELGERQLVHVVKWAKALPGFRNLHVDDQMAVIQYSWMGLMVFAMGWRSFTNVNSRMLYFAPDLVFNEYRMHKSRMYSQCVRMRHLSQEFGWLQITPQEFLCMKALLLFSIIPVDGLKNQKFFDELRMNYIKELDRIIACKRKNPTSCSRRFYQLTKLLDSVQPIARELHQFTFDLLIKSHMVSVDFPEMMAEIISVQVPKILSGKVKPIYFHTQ

Test [15] has the same target. The test is described as follows: qHTS assay to identify small molecule agonists of the androgen receptor (AR) signaling pathway (AID 743036; active = well fitted activation curve with a large enough effect in the signal ratio in the repeat runs, with a control signal flat, not every such curve was filed as active; the % refers to the signal ratio; also: % is scaled to controls: 0 for no effect and ±100 for the full control effect). In a few lines: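 Beta-lactamase under UAS control, stably integrated in HEK293 GripTite cells, reports receptor activation. After 16 h compound treatment, cells received FRET substrate for 2 h at room temperature before fluorescence reading.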

Test [16] can be described thus: qHTS assay to identify small molecule antagonists of the androgen receptor (AR) signaling pathway using the MDA cell line - cell viability counter screen (AID 743041; also: nearly all actives have a fitted effect of over 45% in size; also: potency is read from the fitted curve at half-maximal effect). In short, it runs like this:
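Viability read by CellTiter-Fluor fluorescence in the same wells as the antagonist screen, added after 15.5 h of a 16 h, 37C exposure. Human breast carcinoma MDA-kb2 AR-luc cells, compounds co-dosed with agonist R1881.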

The target in test [17] is Androgen receptor (Homo sapiens) (UniProt P10275). Put plainly: qHTS assay to identify small molecule antagonists of the androgen receptor (AR) signaling pathway using the MDA cell line (AID 743042; also: nearly all actives have a fitted effect of over 55% in size; also: potency is read from the fitted curve at half-maximal effect). In short, it runs like this:
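Antagonist mode: compounds plus R1881 agonist added to MDA-kb2 AR-luc cells, incubated 16 h at 37C. Luciferase reporter luminescence quantified, with multiplexed CellTiter-Fluor readout for cell viability.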

For test [18], the target named is Glucocorticoid receptor (Homo sapiens) (UniProt P04150). Put plainly: qHTS assay to identify small molecule agonists of the glucocorticoid receptor (GR) signaling pathway (AID 720691; active = well fitted activation curve with a large enough effect in the signal ratio in the repeat runs, not every such curve was filed as active; the % refers to the signal ratio; also: % is scaled to controls: 0 for no effect and ±100 for the full control effect). The settings on record: GR-bla HeLa, beta-lactamase reporter ratio, 18 h; activation: at 62.4 µM (top of the series). In short, it runs like this:
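HeLa GR-bla reporter line; cells pre-incubated 4 h, compound in DMSO 18 h at 37 C; LiveBLAzer B/G FRET substrate 2 h RT; fluorescence intensity read-out.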

Test [19] has the same target. Put plainly: qHTS assay to identify small molecule antagonists of the glucocorticoid receptor (GR) signaling pathway (AID 720692; active = well fitted inhibition curve with a large enough effect in the signal ratio in the repeat runs, not every such curve was filed as active; the % refers to the signal ratio; also: % is scaled to controls: 0 for no effect and ±100 for the full control effect). In short, it runs like this:
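Read-out: beta-lactamase FRET substrate fluorescence, 2 h at room temperature, in HeLa cells stably carrying a GRE-driven bla reporter. Compounds were co-incubated with 5 nM dexamethasone agonist (final) for 18 h at 37 C.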

Sequence of Glucocorticoid receptor (Homo sapiens) (P04150 whole entry, looked up): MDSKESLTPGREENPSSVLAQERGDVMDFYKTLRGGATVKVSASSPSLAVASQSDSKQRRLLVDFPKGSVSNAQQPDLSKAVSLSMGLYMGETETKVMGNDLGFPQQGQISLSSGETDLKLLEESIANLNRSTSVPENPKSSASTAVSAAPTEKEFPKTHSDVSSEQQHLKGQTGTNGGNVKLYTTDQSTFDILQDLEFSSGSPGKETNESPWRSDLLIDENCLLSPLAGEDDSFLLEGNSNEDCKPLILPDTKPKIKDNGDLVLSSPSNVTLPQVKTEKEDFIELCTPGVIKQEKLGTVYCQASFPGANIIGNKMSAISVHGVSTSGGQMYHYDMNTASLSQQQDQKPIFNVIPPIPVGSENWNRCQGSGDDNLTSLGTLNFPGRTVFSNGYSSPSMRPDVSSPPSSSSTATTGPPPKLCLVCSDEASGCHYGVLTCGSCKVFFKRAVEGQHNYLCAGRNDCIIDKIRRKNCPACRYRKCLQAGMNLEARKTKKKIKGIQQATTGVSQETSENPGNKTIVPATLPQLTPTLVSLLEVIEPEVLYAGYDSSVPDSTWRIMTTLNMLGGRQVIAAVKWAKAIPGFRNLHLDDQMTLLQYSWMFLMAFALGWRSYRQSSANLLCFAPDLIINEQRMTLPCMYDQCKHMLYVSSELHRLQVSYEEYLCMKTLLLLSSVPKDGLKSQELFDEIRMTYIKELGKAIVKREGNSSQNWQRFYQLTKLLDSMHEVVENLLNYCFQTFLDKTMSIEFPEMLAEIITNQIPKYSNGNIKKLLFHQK

In the case of `CCCCCCCC/C=C\CCCCCCCC(=O)N(C)CC(=O)O`, the Potency result in test [1], in test [2], in test [3], in [4], in [5] and in [6] was “inactive” in each case. For the same compound, the Potency result in test [7] and in test [8] was “inactive” throughout. In addition, the Potency in test [9] was 49 µM (active); in test [10], 27.3 µM (active).

For the compound `O=C1NCCN1CCN1CCC(c2cn(-c3ccc(F)cc3)c3ccc(Cl)cc23)CC1`, the Potency result in test [1], in [2], in test [3], in [4], in test [5] and in [6] was “inactive” each time. In addition, the Potency result in test [7] is “inactive”. The Potency was 23.9 µM (active) in test [9]; 944 nM (active) and 1.5 µM (active) in [11]; 1.88 µM (active) and 2.37 µM (active) in test [12]; 1.68 µM (active) and 2.66 µM (active) in [10]; 16.9 µM (active) and 21.3 µM (active) in [13]; 16.9 µM (active) and 21.3 µM (active) in [14]. For the same compound, the Potency was 13.3 µM (active) and 21.1 µM (active) in test [16]; 11.9 µM (active) and 18.8 µM (active) in test [17]. Also, the compound was classed as inactive in test [15].

In the case of `Cc1oc(-c2ccccc2)nc1CCOc1ccc(C[C@H](Nc2ccccc2C(=O)c2ccccc2)C(=O)O)cc1`, the Potency entry in test [1], in [2], in [3], in [4], in [5] and in test [6] was “inactive” each time. In addition, the Potency entry in [7] and in test [13] was “inactive” each time. The Potency in test [9] is 38.9 µM (active); in test [12], 61.1 µM (active); in test [10], 54.5 µM (active); in test [16] it was 61.1 µM (active).

Consider `CN(C)c1ccc(N=NS(=O)(=O)O)cc1`, for which the Potency result in [1], in [2], in test [3], in [4], in test [5] and in test [6] was “inactive” each time. The Potency result in test [7], in test [18] and in [9] was “inactive” in each case. In addition, the Potency is 22.9 µM (active) in test [11]; 26.1 µM (active) in [12]; 22 µM (active) in [10]; 14.4 µM (active) in test [16]; 23.7 µM (active) in [17].

In the case of `CSc1c(Cl)c(Cl)c(Cl)c(Cl)c1Cl`, the Potency result in [1], in test [2], in [3], in test [4], in test [5] and in test [6] was “inactive” each time. Further, the Potency entry in test [7], in test [18], in test [19], in test [9], in test [11] and in test [10] was “inactive” throughout. The Potency entry in test [13] and in [16] was “inactive” in each case.

Turning to `CN1[C@@H]2CC[C@H]1CC(OC(=O)C(CO)c1ccccc1)C2` (stereo not given in full), the Potency entry in test [1], in [2], in test [3], in [4], in [5] and in test [6] was “inactive” in each case. In addition, the Potency result in test [7], in test [18], in test [19], in test [9], in test [13] and in test [16] was “inactive” in each case.

Take `O=C1c2c(O)ccc([N+](=O)[O-])c2C(=O)c2c([N+](=O)[O-])ccc(O)c21`: the Potency result in test [1], in [2], in test [3], in test [4], in test [5] and in [6] was “inactive” throughout. Also, the Potency result in test [7] was “inactive”. Moreover, the Potency is 8.63 µM (active) in test [9]; 13.6 µM (active) in [11]; 6.8 µM (active) in test [12]; 5.4 µM (active) in test [10]; 6.85 µM (active) in [13]; 21.5 µM (active) in test [16].

Take `CC(NCCC(c1ccccc1)c1ccccc1)c1ccccc1` (stereo not given): the Potency entry in test [1], in [2], in test [3], in test [4], in [5] and in test [6] was “inactive” in each case. The Potency result in [7] and in [8] was “inactive” each time. Further, the Potency in test [11] was 2.98 µM (active); in [12] it was 4.22 µM (active); in test [10] it was 5.31 µM (active); in [13], 21.3 µM (active); in test [14], 21.3 µM (active); in test [16], 23.7 µM (active). For the same compound, in [17], the Potency is 23.7 µM (active).

For the compound `CC(C)N=C(N)/N=C(\N)Nc1ccc(Cl)cc1`, in test [1], the fluorescence, % of fluorescein is -0.0268% [at 18.6 µM]. In addition, the fluorescence, % of fluorescent control in [2] is -0.0312% [at 18.6 µM]; in test [4], -0.0425% [at 18.6 µM]; in [6], -0.111% [at 18.6 µM]. Also, the activity change in test [3] is -0.0305% [at 18.6 µM, active compounds read high]. Further, in test [5], the fluorescence, % of Rose Bengal was 0.0381% [at 18.6 µM]. Moreover, the fluorescence, % of fluorescein control in [7] is 0.0037% [at 18.6 µM]. In addition, the Potency result in [18], in test [19], in test [9] and in test [16] was “inactive” throughout. Besides, the Potency was 3.59 µM (active) in test [11], 12.7 µM (active) in [12] and 10.1 µM (active) in test [10].

Regarding `NC(=O)c1nc(-c2cccc(-c3cc(F)ccc3OCC(F)(F)C(F)(F)F)c2)n[nH]1`, the Potency result in test [1], in test [2], in test [3], in [4], in test [5] and in test [6] was “inactive” in each case. The Potency result in [7] and in test [8] was “inactive” throughout. For the same compound, the Potency in test [11] was 17.2 µM (active); in test [12], 24.3 µM (active); in test [10], 13.7 µM (active); in test [13] it was 21.9 µM (active); in test [14] it was 13.8 µM (active); in [16] it was 61.1 µM (active). The Potency in test [17] was 61.1 µM (active).

With `C=CC(C)(CCC=C(C)C)OC(=O)/C=C/c1ccccc1` (stereo not given), the Potency result in test [1], in test [2], in test [3], in [4], in test [5] and in test [6] was “inactive” in each case. The Potency result in test [7], in test [8], in test [9], in [14], in test [16] and in test [17] was “inactive” in each case. For the same compound, the result in [15] was inactive.

For `CCCCCCCC/C=C\CCCCCCCC(=O)NCc1ccc(O)c(OC)c1`, the Potency result in test [1], in test [2], in test [3], in test [4], in test [5] and in [6] was “inactive” in each case. The Potency entry in test [7], in [8], in test [13] and in [16] was “inactive” in each case. For the same compound, the results for the Potency in [9] and in test [10] were 21.3 µM (active) and 18.8 µM (active), respectively.

Take `CCCCCCCOC(=O)c1ccc(O)cc1`: the Potency entry in test [1], in test [2], in test [3], in test [4], in test [5] and in test [6] was “inactive” in each case. Besides, the Potency entry in test [7], in test [11], in test [13] and in test [16] was “inactive” in each case. Moreover, the Potency in test [9] is 49 µM (active); in [12], 43.3 µM (active); in test [10], 54.5 µM (active) and 48.6 µM (active).

On to `Clc1ccc(C(Cn2ccnc2)OCc2ccsc2Cl)c(Cl)c1` (stereo not given), for which the Potency entry in test [1], in [2], in [3], in test [4], in [5] and in test [7] was “inactive” each time. Also, the Potency result in test [8] and in test [16] was “inactive” each time. The Potency in test [11] was 7.5 µM (active); in [12] it was 11.9 µM (active); in test [10], 13.3 µM (active); in [13] it was 26.8 µM (active).
